Assay results: PubChem BioAssay (NCATS)
“And” between values parts separate entries of the source, which are not always exact repeats. Identical values can stand only once. Records with an inconclusive call do not appear. Where a call stands in place of a potency, no number is given. The source made the active and inactive calls. The call rests on the fitted dose curve; in most records, active means well fitted cell-killing curve with a large enough effect; inconclusive means small, poorly fitted or top-dose-only effect; inactive means flat fitted curve, though single readings scatter.

test: qHTS of pediatric cancer cell lines to identify multiple opportunities for drug repurposing: Confirmatory screen for BT-12 cells (AID 1347112); settings: BT-12 rhabdoid tumor cells, viability; series mostly up to 45.9 µM;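 further: viability read after 48 h of compound exposure; nearly all actives have a fitted effect of over 55% in size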
Text: Drug repurposing or repositioning has been offered as a strategy for drug development in oncology programs. This approach has special potential for childhood cancers and other rare or orphan diseases, where the expected return on new drug development has been a disincentive to pharmaceuticals.
In this project we exploit the poly-pharmacology of drugs to discover new indications via phenotypic screening of a panel of 19 well-characterized cell lines derived from solid tumors seen in children and adolescents. The goal is to identify approved drugs with previously unrecognized anticancer properties that has the potential to reveal new mechanisms and biological processes involved in carcinogenesis or drug resistance. We employed a titration-based paradigm (quantitative high-throughput screening or qHTS), where all compounds were tested at multiple concentrations for their effect on cell viability. Concentration-response curves (CRCs) were derived directly from the primary screen, and both potency and efficacy values were used to identify compounds with robust bioactivity profiles. We screened the NIH Chemical Genomics Center (NCGC) Pharmaceutical Collection (NPC) and Mechanism Interrogation Plate (MIPE) small molecule collections of approved and investigational compounds against these cell lines; and measured metabolically active cells after 48 hours of compound treatment as a proxy for cell viability.
Assay Submitter: Nathalia J. Martinez, National Center for Advancing Translational Sciences, National Institutes of Health, Rockville, MD, USA; email: natalia.martinez@nih.gov
[1] Shen, M et al. Quantitative high-throughput phenotypic screening of pediatric cancer cell lines identifies multiple opportunities for drug repurposing. Oncotarget 2017 Dec 19;9(4):4758-4772. PMID 29435139.
The cells were obtained from University of North Carolina (UNC), Pediatric Preclinical Testing Program (PPT), and Coriell Institute (CI).
qHTS cell viability assay:
Cells were assayed in growth media at a density of 500-1,000 cells/well. Five microliters of cells were dispensed into 1,536-well, white, solid-bottom, TC-treated plates (Greiner Bio One) using a multidrop dispenser and incubated at 37 degrees C, 5% CO2, under a humidified atmosphere for 5 hours. Twenty-three nanoliters of compounds and controls (neutral control DMSO or positive control bortezomib at final concentration of 2.3 µM) were subsequently transferred by Kalypsys pintool. For primary screens, the MIPE collection was tested at 11-point dilutions (final concentrations range from 0.78 nM to 46 µM) and the NPC collection at 8-point dilutions (final concentrations range from 0.59 nM to 46 µM). Compounds tested in follow-up screens were assayed at 11-point dilutions. Cells were incubated for 48 hours, followed by addition of 3 µL of CellTiter-Glo (Promega). After a 15 min incubation at room temperature, samples were analyzed for luminescence intensity using a ViewLux High-throughput CCD imager equipped with clear filters.
Potency means the concentration at half of the fitted maximal effect.

| SMILES | Potency |
| --- | --- |
| CCN(CCO)CCCC(C)Nc1ccnc2cc(Cl)ccc12 (configuration not stated) | inactive |
| Cc1nc(Nc2ncc(C(=O)Nc3c(C)cccc3Cl)s2)cc(N2CCN(CCO)CC2)n1 | 6.57 µM (active) |
| Clc1ccc(C(Cn2ccnc2)OCc2ccsc2Cl)c(Cl)c1 (configuration not stated) | 16.5 µM (active) |
| CCOc1cc(CC(=O)N[C@@H](CC(C)C)c2ccccc2N2CCCCC2)ccc1C(=O)O | inactive |
| Nc1nc(Cl)nc2c1ncn2[C@H]1C[C@H](O)[C@@H](CO)O1 | inactive |
| CCCOc1ccc2nc(NC(=O)OC)[nH]c2c1 | 4.14 µM (active) |
| CCN(CC)CCOc1ccc(Nc2ncc3cc(-c4c(Cl)cccc4Cl)c(=O)n(C)c3n2)cc1 | 11.7 µM (active) |
| C=C(c1ccc(C(=O)O)cc1)c1cc2c(cc1C)C(C)(C)CCC2(C)C | inactive |
| Clc1ccc(C(Cn2ccnc2)OCc2ccc(Sc3ccccc3)cc2)c(Cl)c1 (configuration not stated) | 29.3 µM (active) |
| CS(=O)(=O)OCCCCOS(C)(=O)=O | inactive |
| Nc1ccn([C@@H]2O[C@H](CO)[C@@H](O)C2O)c(=O)n1 (some centres not stated) | inactive |
| Oc1ccc(-c2nc(-c3ccc(F)cc3)c(-c3ccncc3)[nH]2)cc1 | 11.7 µM (active) |
| CC(S)C(=O)NCC(=O)O (configuration not stated) | inactive |
| c1cnc2cc3c(cc2n1)C1CNCC3C1 | inactive |
| CN(C)c1ccc2nc3ccc(=[N+](C)C)cc-3sc2c1 | 1.04 µM (active) |
| O=C1c2c(O)cc(O)cc2OC(c2ccc(O)c(O)c2)C1O (configuration not stated) | inactive |
| CC[C@]1(O)C[C@H]2CN(CCc3c([nH]c4ccccc34)[C@@](C(=O)OC)(c3cc4c(cc3OC)N(C=O)[C@H]3[C@@](O)(C(=O)OC)[C@H](OC(C)=O)[C@]5(CC)C=CCN6CC[C@]43[C@@H]65)C2)C1 | 36.9 nM (active) and 208 nM (active) |
| CN(C)c1ccc(O)c2c1C[C@H]1C[C@H]3[C@H](N(C)C)C(=O)C(C(N)=O)=C(O)[C@@]3(O)C(=O)C1=C2O | inactive |
| C[C@]12CCC(=O)C=C1CC[C@@H]1[C@H]2[C@@H](O)C[C@@]2(C)[C@H]1CC[C@]2(O)C(=O)CO | inactive |
| CC(C)C[C@H](NC(=O)[C@H](Cc1ccccc1)NC(=O)c1cnccn1)B(O)O | 0.0465 µM (active) |
| O=C(CCc1ccc(O)cc1)c1c(O)cc(O)cc1O | inactive |
| Nc1ncn([C@H]2C[C@H](O)[C@@H](CO)O2)c(=O)n1 | inactive |
